Data on 13 molecules can be found in PubChem BioAssay (NCI).

Test systems include NCI-H23 lung; NCI-H226 lung; NCI-H322M lung; HOP-62 NSCLC; NCI-H460 lung; HOP-92 NSCLC; NCI-H522 lung; A549/ATCC NSCLC; 786-0 renal; COLO 205 colon.
Common to all, as to experiment: NCI-60 one-dose screen, 48 h (100 = growth as untreated, 0 = no growth, -100 = all killed)
Settings in all cases: 10 µM unless noted

Compounds without any hit were thinned out: in the full panel of roughly 83,000, 20% have a hit.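 96-well plates, one dose, 48 hours. Percent growth reported; active if below 10.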 Unmarked numbers belong to inactive results. Activity calls are given as the source filed them.

As for `C#Cc1cccc(NC(=O)c2ccccc2NC(=O)CCl)c1`, the growth in the assay with NCI-H23 lung was 64.4% [8.25 µM]; with NCI-H226 lung, 50.1% [8.25 µM]; in the assay with NCI-H322M lung, 99.3% [8.25 µM]; in the assay with HOP-62 NSCLC, 75.8% [8.25 µM]; with NCI-H460 lung it was 98.3% [8.25 µM]; in the assay on HOP-92 NSCLC, 77.4% [8.25 µM]. The growth in the assay with NCI-H522 lung is 10.6% [8.25 µM]; in the assay on A549/ATCC NSCLC, 92.7% [8.25 µM]; in the assay with 786-0 renal it was 87.5% [8.25 µM]; in the assay with COLO 205 colon, 114% [8.25 µM].
Turning to `COc1ccccc1Nc1nc(-c2cc3cccc(C(F)(F)F)c3oc2=O)cs1`, the growth in the assay on NCI-H23 lung is 18.6%; in the assay on NCI-H226 lung it was 13.4%; in the assay on NCI-H322M lung, 33%; in the assay with HOP-62 NSCLC it was 25.3%; with NCI-H460 lung it was 4.14% (active); in the assay on HOP-92 NSCLC it was 26.9%. Further, the growth is -16.5% (active) in the assay with NCI-H522 lung, 17.1% in the assay with A549/ATCC NSCLC, 20.8% in the assay on 786-0 renal and -50.3% (active) in the assay with COLO 205 colon.
`CN(Cc1cc(Cl)cc(Cl)c1O)Cc1cc(Cl)cc(Cl)c1O`: the growth in the assay with NCI-H23 lung was 76.9%; with NCI-H226 lung, 71.5%; in the assay with NCI-H322M lung, 54.9%; in the assay with HOP-62 NSCLC it was 54.6%; in the assay with NCI-H460 lung it was 45.6%; with HOP-92 NSCLC, 92.5%. Further, the growth was 72.2% in the assay with NCI-H522 lung, 61.2% in the assay on A549/ATCC NSCLC, 94.7% with 786-0 renal and 99.5% in the assay with COLO 205 colon.
As to `C=C(C)[C@@H]1CC[C@]2(C(N)=O)CC[C@]3(C)[C@H](CC[C@@H]4[C@@]5(C)C/C(=C/c6ccco6)C(=O)C(C)(C)[C@@H]5CC[C@]43C)[C@@H]12`, the growth in the assay on NCI-H23 lung was 98%; in the assay on NCI-H226 lung it was 95.8%; in the assay on NCI-H322M lung it was 98.9%; in the assay on HOP-62 NSCLC it was 98.5%; in the assay on NCI-H460 lung it was 96%; in the assay with HOP-92 NSCLC, 103%. In addition, the growth in the assay on NCI-H522 lung was 78.8%; with A549/ATCC NSCLC it was 86.6%; in the assay with 786-0 renal, 95.3%; in the assay on COLO 205 colon, 113%.
As to `COc1ccc(Nc2c3c4c(cccc4[nH]c2=O)C(=O)c2ccccc2-3)cc1`, the growth is 4.11% (active) with NCI-H23 lung; 17% in the assay with NCI-H226 lung; 24.9% in the assay on NCI-H322M lung; 28% in the assay with HOP-62 NSCLC; -44.4% (active) with NCI-H460 lung; 15.5% in the assay with HOP-92 NSCLC. Further, the growth with NCI-H522 lung is -20.4% (active); in the assay on A549/ATCC NSCLC it was 20.6%; with 786-0 renal, 12.1%; in the assay with COLO 205 colon, -64.5% (active).
In the case of `CCCCCCCCCCCCC[N+](C)(C)Cc1ccccc1`, the growth with NCI-H23 lung was -22.8% (active); in the assay with NCI-H226 lung it was -8.07% (active); in the assay on NCI-H322M lung, 82.5%; in the assay on HOP-62 NSCLC it was -73.1% (active); in the assay with NCI-H460 lung, 0.965% (active); in the assay with HOP-92 NSCLC, -64.3% (active). For the same molecule, the growth in the assay with NCI-H522 lung was -60.1% (active); with A549/ATCC NSCLC it was 40.5%; with 786-0 renal it was -56.1% (active); with COLO 205 colon it was -91.8% (active).
Turning to `C#CCOc1ccc2ncnc(N3CCN(C(=O)CCl)CC3)c2c1`, the growth was 93.3% [8.25 µM] in the assay on NCI-H23 lung; -15.9% [8.25 µM] (active) in the assay with NCI-H226 lung; 99.3% [8.25 µM] in the assay on NCI-H322M lung; 85% [8.25 µM] with HOP-62 NSCLC; 101% [8.25 µM] with NCI-H460 lung; 88.7% [8.25 µM] in the assay on HOP-92 NSCLC. The growth is -59.5% [8.25 µM] (active) with NCI-H522 lung, 100% [8.25 µM] with A549/ATCC NSCLC, 94.5% [8.25 µM] in the assay with 786-0 renal and 96.1% [8.25 µM] with COLO 205 colon.
As to `CCOc1nc(-c2ccccc2)cc2c(O)c(C(=O)N/N=C/c3ccc(O)cc3O)[nH]c(=O)c12`, the growth was 3.35% (active) in the assay on NCI-H23 lung; 26.4% in the assay with NCI-H226 lung; 42.2% in the assay on NCI-H322M lung; 27.1% with HOP-62 NSCLC; 61.6% in the assay on NCI-H460 lung; -12.1% (active) in the assay with HOP-92 NSCLC. In addition, the growth in the assay with NCI-H522 lung is 10.8%; in the assay on A549/ATCC NSCLC, 46.2%; in the assay on 786-0 renal, 14.4%; in the assay on COLO 205 colon, 15.9%.
For the molecule `O=c1ccccc(-c2ccc(-c3ccco3)cc2)c1O`, the growth in the assay with NCI-H23 lung was 19.1%; in the assay with NCI-H226 lung, 21.7%; in the assay on NCI-H322M lung it was 21.6%; with HOP-62 NSCLC it was 6.97% (active); with NCI-H460 lung, 2.15% (active); with HOP-92 NSCLC, 60.1%. In addition, the growth is 27.3% in the assay with NCI-H522 lung, 13.3% in the assay on A549/ATCC NSCLC, 10.6% with 786-0 renal and 26.3% in the assay with COLO 205 colon.
In the case of `COc1ccc(-n2nc(C)c3c(Nc4ccc(NC(=O)Nc5cc(C(F)(F)F)ccc5F)cc4)ncnc32)cc1`, the growth was 32.7% in the assay on NCI-H23 lung; 73.8% in the assay with NCI-H226 lung; 11% with NCI-H322M lung; -38.6% (active) in the assay on HOP-62 NSCLC; 13.7% in the assay on NCI-H460 lung; 32.9% in the assay with HOP-92 NSCLC. The growth in the assay on NCI-H522 lung is -12% (active); with A549/ATCC NSCLC it was 22.9%; in the assay on 786-0 renal it was 11.3%; in the assay with COLO 205 colon, 15.2%.
As to `CN1CCN(c2ccc3nc(-c4ccc(OCCCCN5CCN(CCCCN6C(=O)c7cccc8cccc(c78)C6=O)CC5)cc4)[nH]c3c2)CC1`, the growth in the assay with NCI-H23 lung is 85.3%; in the assay with NCI-H226 lung it was 86.6%; in the assay on NCI-H322M lung it was 90.5%; in the assay with HOP-62 NSCLC, 64.1%; in the assay on NCI-H460 lung it was 71.9%; with HOP-92 NSCLC, -54.4% (active). The growth in the assay on NCI-H522 lung is 65%; with A549/ATCC NSCLC it was 57.1%; in the assay on 786-0 renal, 53%; in the assay with COLO 205 colon it was 77.8%.
For the molecule `CCCOc1cc2ccccc2cc1C(=O)Nc1nc(N)c2c(ccc3nccc32)[nH]1`, the growth with NCI-H23 lung was -55.1% (active); in the assay with NCI-H226 lung, -56.6% (active); in the assay with NCI-H322M lung, -35.1% (active); in the assay with HOP-62 NSCLC it was -68.8% (active); with NCI-H460 lung, -75.8% (active); with HOP-92 NSCLC, -71.2% (active). Moreover, the growth is -59.6% (active) in the assay with NCI-H522 lung, -70.3% (active) in the assay on A549/ATCC NSCLC, -71.9% (active) in the assay with 786-0 renal and -78.3% (active) in the assay with COLO 205 colon.
`CC/C=C\C[C@H](O)C/C=C1/C(=O)C=C[C@@]1(C)C/C=C\CCCC(=O)OC`: the growth with NCI-H23 lung was 87.2%; in the assay on NCI-H226 lung, 121%; with NCI-H322M lung, 106%; in the assay with HOP-62 NSCLC, 104%; in the assay on NCI-H460 lung, 110%; in the assay with HOP-92 NSCLC it was 99.6%. Also, the growth in the assay with NCI-H522 lung was 81.2%; with A549/ATCC NSCLC, 88.6%; in the assay with 786-0 renal, 100%; with COLO 205 colon, 113%.
